This note sets out measurements from PubChem BioAssay (NCATS).

Results filed as inconclusive are left out. Unmarked numbers belong to inactive results. Activity calls are given as the source filed them. Unless noted, the call rests on the fitted dose curve; in most records, active means well fitted curve in the direction sought with a large enough effect; inconclusive means small, poorly fitted or top-dose-only effect, or another doubt; inactive means no such curve, though single readings can be large; an effect the other way counts as inactive or inconclusive.

The nature of assay [1]: qHTS to identify inhibitors of the type 1 interferon - major histocompatibility complex class I in skeletal muscle: primary screen against the NCATS Pharmaceutical Collection (AID 1347407).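 Further: luminescence of HiBiT knocked into endogenous HLA-B as interferon-induced MHC class I level.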 The procedure, abridged: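 Compounds […] were added to CRISPR-engineered HLA-B-HiBiT C25cl48 human myoblasts with 4.0 ng/ml IFN-beta. After 24 hrs at 37 C, cells were lysed and HiBiT luminescence measured.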
On the technique in general: qHTS replaces the single test concentration by a dilution series.

The target of assay [2] is Protein phosphatase 1D (Homo sapiens) (UniProt O15297). Description: RapidFire Mass Spectrometry qHTS Assay for Modulators of WT P53-Induced Phosphatase 1 (WIP1) (AID 1347424).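 Further: amount of dephosphorylated VEPPL-S-QETFS peptide product formed by WIP1; series mostly up to about 63 µM.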 The procedure, abridged:
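10 nM WIP1 + cpd, 1 h RT; + 2 uM VEPPL-pS-QETFS, 5 min RT; stop 0.5% formic acid; labelled product standard 1 uM; RapidFire MS. Buffer 50 mM Tris pH 7.5, 30 mM MgCl2, 1 mM TCEP.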

Assay [3] shares this target. Description: Rhodamine-PBP qHTS Assay for Modulators of WT P53-Induced Phosphatase 1 (WIP1) (AID 1347425). The procedure, abridged: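 The read-out is the change in Rhodamine-PBP fluorescence (f1 - f0, ex 525/em 598 nm) as Pi is released, read each minute for 11 min. Final reaction: 5 nM WIP1, 10 uM phosphopeptide VEPPL-pS-QETFS, 10 uM Rh-PBP, 50 mM Tris-HCl pH 7.5, 30 mM MgCl2. Compound was preincubated with enzyme for 1 hour at room temperature.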

The nature of assay [4]: Primary qHTS for inhibitors of La Crosse Virus (LACV) - induced cell death in SH-SY5Y cells (AID 1508616).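 Further: top concentration of the series differs between compounds; higher means more rescue of cells from virus-induced death.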 In outline:
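SH-SY5Y cells (6000/well) plated 24 h, then given compounds by pin transfer and LACV at 0.01 MOI for 6 days at 37C. Viability measured by ATPLite luminescence, normalized to infected DMSO and uninfected DMSO.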

In assay [5] the target is Calcium and integrin-binding protein 1 (Homo sapiens) (UniProt Q99828). As to the kind of experiment: Primary qHTS for Identification of Calcium Integrin Binding Protein 1 (CIB1) Competitor (AID 1508620).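 Further: GST tagged CIB1 binding a fluorescein labelled alphaIIb integrin peptide tracer; top concentration of the series differs between compounds.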 In outline:
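CIB1-GST (1 uM final) and compound incubated 15 min at room temperature before adding FITC-alphaIIb peptide tracer (100 nM final). Competition for binding read by fluorescence polarization (ex 480, em 540) after another 15 min at room temperature.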

Assay [6] can be described thus: Primary qHTS for small molecule stabilizers of the endoplasmic reticulum resident proteome: Secreted ER Calcium Modulated Protein (SERCaMP) assay (AID 1508630). In outline: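 GLuc-SERCaMP-expressing SH-SY5Y cells, pretreated 16 h with compound, are challenged with thapsigargin to empty ER calcium stores; after 4 h, coelenterazine is added directly to the medium and luminescence is imaged.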

Assay [7] addresses Cytochrome P450 2D6 (Homo sapiens) (UniProt P10635). As to the kind of experiment: Cytochrome P450 family 2 subfamily D member 6 (CYP2D6) small molecule antagonists: luciferase biochemical (cell-free) qHTS assay (AID 1645840; active means well fitted curve in the direction sought with a large enough effect in the repeat runs; an effect the other way counts as inactive or inconclusive; further: nearly all actives have a fitted effect of over 55% in size; further: potency means the concentration at half of the fitted maximal effect). In outline:
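P450-Glo luminescent screen: recombinant CYP2D6 enzyme–proluciferin substrate mix preincubated with compound 10 min at room temperature, then NADPH regeneration added for 1 h at room temperature. Detection reagent added for 20 min; luciferin light read as relative luminescence units.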

In assay [8] the target is Cytochrome P450 2C9 (Homo sapiens) (UniProt P11712). As to the kind of experiment: Cytochrome P450 family 2 subfamily C member 9 (CYP2C9) small molecule antagonists: luciferase biochemical (cell-free) qHTS assay (AID 1645842; active means well fitted curve in the direction sought with a large enough effect in the repeat runs; an effect the other way counts as inactive or inconclusive; further: series mostly up to about 57 µM; nearly all actives have a fitted effect of over 55% in size). The procedure, abridged:
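Luminescence, after 20 min with luciferin detection reagent, reflected CYP2C9 turnover during a 1 h NADPH-driven reaction at 37C. Enzyme-substrate mix contained 0.4% bovine serum albumin and was preincubated with compound 10 min at room temperature.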

Assay [9] in a line: Primary qHTS for inhibitors of nuclear receptor binding SET domain protein 2 (NSD2) in an isogenic RCH-ACV NSD2 p.E1099K mutant (9B) (AID 1645876). Further: nearly all actives have a fitted effect of over 70% in size.
The nature of assay [10]: Primary qHTS for inhibitors of nuclear receptor binding SET domain protein 2 (NSD2) in an RCH-ACV wild type WT cells (2C) (AID 1645877). Further: nearly all actives have a fitted effect of over 70% in size.
The nature of assay [11]: A High-Content qHTS Against Drug Library for the Identification of Small Molecules that Inhibit DYT1 Early Onset Primary Dystonia-Associated Cell Pathology (AID 1645839; calls by dose curve; further: series mostly up to about 46 µM). In outline: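 In this high-content image screen, delE TorsinA mislocalization in inducible Flp-In 293 cells is scored as %pathology, with cell count serving as the counterscreen. Compound exposure lasts 48 h under tetracycline induction in reduced-serum medium.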

Assay [12] concerns the target Cytochrome P450 3A4 (Homo sapiens) (UniProt P08684). Description: Cytochrome P450 family 3 subfamily A member 4 (CYP3A4) small molecule antagonists: luciferase qHTS assay (AID 1645841; active means well fitted curve in the direction sought with a large enough effect in the repeat runs; an effect the other way counts as inactive or inconclusive; further: nearly all actives have a fitted effect of over 45% in size). The procedure, abridged: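 Luminescent CYP3A4 activity readout: compounds plus enzyme-substrate mix 10 min at room temperature, reaction started with NADPH regenerating system for 1 h, stopped with detection reagent, read after 20 min. Ketoconazole served as control.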

The target of assay [13] is Rap guanine nucleotide exchange factor 3 (Homo sapiens) (UniProt O95398). As to the kind of experiment: Confirmatory qHTS for antagonist of cAMP-regulated guanine nucleotide exchange factor 3 (EPAC1) (AID 1645880). Further: nearly all actives have a fitted effect of over 55% in size. In outline: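 Nucleotide exchange uses 100 nM EPAC1, 250 nM RAP1B-BODIPY-GDP and 50 uM GDP, with compounds in a concentration-titration series. After 5 min at room temperature, fluorescence (480 nm ex/540 nm em) is read every 5 min for 30 min. Data are normalized to control ATA and DMSO.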
Rap guanine nucleotide exchange factor 3 (Homo sapiens), sequence (O95398 whole entry, looked up): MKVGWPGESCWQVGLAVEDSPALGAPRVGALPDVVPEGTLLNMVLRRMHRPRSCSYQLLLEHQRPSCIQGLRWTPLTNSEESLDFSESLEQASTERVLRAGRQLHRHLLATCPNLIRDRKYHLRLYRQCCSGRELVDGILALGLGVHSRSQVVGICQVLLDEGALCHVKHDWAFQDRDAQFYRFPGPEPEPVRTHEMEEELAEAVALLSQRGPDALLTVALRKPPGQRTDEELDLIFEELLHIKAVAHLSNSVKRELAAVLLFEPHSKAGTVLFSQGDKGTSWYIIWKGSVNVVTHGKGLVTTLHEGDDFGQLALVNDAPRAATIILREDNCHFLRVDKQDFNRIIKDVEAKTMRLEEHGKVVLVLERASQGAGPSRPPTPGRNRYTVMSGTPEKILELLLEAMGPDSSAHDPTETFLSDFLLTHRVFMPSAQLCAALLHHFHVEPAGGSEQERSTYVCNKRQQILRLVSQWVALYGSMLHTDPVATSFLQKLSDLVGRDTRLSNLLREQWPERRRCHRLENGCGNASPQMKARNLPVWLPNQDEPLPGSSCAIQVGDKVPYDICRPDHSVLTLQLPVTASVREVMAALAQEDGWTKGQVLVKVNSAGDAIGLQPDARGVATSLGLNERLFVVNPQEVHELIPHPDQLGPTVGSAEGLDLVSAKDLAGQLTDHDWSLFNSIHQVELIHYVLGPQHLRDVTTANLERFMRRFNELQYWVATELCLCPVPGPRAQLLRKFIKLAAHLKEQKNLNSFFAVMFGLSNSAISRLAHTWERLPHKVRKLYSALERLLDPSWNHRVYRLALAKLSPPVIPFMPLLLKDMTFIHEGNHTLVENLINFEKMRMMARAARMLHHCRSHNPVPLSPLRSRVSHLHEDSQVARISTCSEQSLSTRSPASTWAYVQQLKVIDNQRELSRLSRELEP

Assay [14] has the same target. As to the kind of experiment: Confirmatory qHTS for agonist of cAMP-regulated guanine nucleotide exchange factor 3 (EPAC1) (AID 1645881).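 Further: EPAC1 catalysed release of BODIPY-GDP from Rap1B seen as fluorescence loss; nearly all actives have a fitted effect of over 75% in size.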

Calcium and integrin-binding protein 1 (Homo sapiens), sequence (Q99828 whole entry, looked up): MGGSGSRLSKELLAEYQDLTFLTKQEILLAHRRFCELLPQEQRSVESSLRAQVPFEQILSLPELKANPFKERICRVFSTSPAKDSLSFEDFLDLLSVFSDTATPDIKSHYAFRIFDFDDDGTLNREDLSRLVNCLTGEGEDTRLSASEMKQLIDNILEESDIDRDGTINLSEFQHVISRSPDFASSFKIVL
Protein phosphatase 1D (Homo sapiens), sequence (O15297 whole entry, looked up): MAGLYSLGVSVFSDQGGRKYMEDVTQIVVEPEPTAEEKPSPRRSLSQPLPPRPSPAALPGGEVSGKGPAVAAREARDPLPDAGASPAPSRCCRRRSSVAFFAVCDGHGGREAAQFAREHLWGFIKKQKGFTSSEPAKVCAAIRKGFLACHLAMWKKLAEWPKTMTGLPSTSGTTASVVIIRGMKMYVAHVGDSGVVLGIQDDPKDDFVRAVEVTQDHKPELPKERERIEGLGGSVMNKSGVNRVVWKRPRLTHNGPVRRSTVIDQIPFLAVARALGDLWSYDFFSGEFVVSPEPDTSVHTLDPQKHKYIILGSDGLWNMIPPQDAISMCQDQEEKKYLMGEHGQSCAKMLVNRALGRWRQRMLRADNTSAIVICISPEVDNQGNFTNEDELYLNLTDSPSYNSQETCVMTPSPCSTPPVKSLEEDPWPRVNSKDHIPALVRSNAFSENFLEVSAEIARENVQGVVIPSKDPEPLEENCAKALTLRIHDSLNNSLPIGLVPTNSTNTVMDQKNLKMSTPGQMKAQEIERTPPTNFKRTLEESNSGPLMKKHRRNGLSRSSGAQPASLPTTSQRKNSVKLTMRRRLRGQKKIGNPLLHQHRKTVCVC
Cytochrome P450 2C9 (Homo sapiens), sequence (P11712 whole entry, looked up): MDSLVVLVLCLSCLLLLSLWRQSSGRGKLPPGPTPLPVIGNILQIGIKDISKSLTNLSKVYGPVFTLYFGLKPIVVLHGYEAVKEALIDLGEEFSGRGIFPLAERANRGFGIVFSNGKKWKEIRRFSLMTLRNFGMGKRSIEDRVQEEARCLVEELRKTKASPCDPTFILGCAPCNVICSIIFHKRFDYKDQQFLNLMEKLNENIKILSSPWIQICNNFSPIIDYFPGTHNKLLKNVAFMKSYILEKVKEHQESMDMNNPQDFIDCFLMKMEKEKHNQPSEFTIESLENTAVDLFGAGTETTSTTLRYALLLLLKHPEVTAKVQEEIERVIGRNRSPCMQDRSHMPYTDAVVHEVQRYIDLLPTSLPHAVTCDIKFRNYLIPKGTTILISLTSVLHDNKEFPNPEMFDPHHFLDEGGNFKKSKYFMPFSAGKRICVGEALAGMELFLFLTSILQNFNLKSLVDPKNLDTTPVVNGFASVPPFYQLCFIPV
Cytochrome P450 2D6 (Homo sapiens), sequence (P10635 whole entry, looked up): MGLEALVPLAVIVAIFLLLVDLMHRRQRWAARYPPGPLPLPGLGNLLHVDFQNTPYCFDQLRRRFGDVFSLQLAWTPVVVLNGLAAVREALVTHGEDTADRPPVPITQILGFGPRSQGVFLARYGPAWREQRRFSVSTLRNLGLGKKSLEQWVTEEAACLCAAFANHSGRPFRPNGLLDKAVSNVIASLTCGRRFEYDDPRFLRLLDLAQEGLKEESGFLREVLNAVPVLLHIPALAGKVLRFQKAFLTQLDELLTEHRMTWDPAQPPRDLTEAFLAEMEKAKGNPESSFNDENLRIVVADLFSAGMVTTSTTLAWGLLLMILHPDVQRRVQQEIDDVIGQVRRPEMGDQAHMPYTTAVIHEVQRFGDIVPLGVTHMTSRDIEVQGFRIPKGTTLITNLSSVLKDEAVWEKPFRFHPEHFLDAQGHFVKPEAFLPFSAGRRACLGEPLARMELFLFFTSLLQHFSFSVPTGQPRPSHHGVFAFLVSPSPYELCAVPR
Cytochrome P450 3A4 (Homo sapiens), sequence (P08684 whole entry, looked up): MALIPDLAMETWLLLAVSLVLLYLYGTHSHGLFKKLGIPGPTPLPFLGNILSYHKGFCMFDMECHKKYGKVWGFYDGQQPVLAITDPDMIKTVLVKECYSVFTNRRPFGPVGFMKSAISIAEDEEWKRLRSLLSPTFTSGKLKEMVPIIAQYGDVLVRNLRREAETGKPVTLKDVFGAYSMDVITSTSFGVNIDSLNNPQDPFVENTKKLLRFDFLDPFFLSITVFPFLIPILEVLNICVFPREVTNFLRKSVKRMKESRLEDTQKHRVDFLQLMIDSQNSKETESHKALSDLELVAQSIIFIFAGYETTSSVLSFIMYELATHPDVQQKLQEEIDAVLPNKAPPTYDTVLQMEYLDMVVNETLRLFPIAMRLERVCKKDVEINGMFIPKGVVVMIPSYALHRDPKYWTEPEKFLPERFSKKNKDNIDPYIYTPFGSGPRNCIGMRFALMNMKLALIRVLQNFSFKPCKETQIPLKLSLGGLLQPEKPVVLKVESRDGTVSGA

On to `Cc1c(C)c2c(c(C)c1OC(=O)c1cccnc1)CC[C@@](C)(CCC[C@H](C)CCC[C@H](C)CCCC(C)C)O2`, for which the outcome in [1], in [2], in assay [3], in assay [4], in [5] and in assay [6] was inactive. Besides, the Potency result in [7], in [8], in assay [9] and in assay [10] was “inactive” throughout.
In the case of `NNc1nnc(NN)c2ccccc12`, the compound was called inactive in assay [1], in assay [2], in assay [3], in assay [4] and in assay [5]. Further, the Potency result in [11] and in assay [8] was “inactive” in each case. Also, in assay [7], the Potency is 22.9 µM (active).
`CC(=O)N[C@@H](CC(C)C)C(=O)O`: the outcome in assay [1], in assay [2], in assay [3], in [4], in assay [5] and in assay [6] was inactive. Further, the Potency result in assay [11], in [9] and in [10] was “inactive” in each case.
Regarding `O=C(O)CNC(=O)c1ccccc1I`, the result in assay [1], in [2], in assay [3], in assay [4], in [5] and in assay [6] was inactive. Moreover, the Potency result in assay [7] and in [8] was “inactive” each time.
On to `Cc1c(C(=O)NCCO)[n+](=O)c2ccccc2n1[O-]`, for which the call in assay [1], in [2], in assay [3], in assay [4], in assay [5] and in [6] was inactive. The compound was classed as inactive in [12]. For the same compound, the Potency result in [7], in assay [8], in assay [9] and in [10] was “inactive” in each case.
For `Nc1c2c(nc3c1CCC3)CCCC2`, the call in [1], in assay [2], in assay [3], in [4], in assay [5] and in assay [6] was inactive. Further, the Potency in [7] was 12.3 µM (active). Also, the Potency entry in assay [8] and in assay [9] was “inactive” each time.
Take `CC(C)(C)C(=O)OCOC(=O)[C@@H]1N2C(=O)[C@@H](NC(=O)[C@H](N)c3ccccc3)[C@H]2SC1(C)C`: the call in [1], in [2], in assay [3], in [4], in assay [5] and in assay [6] was inactive. Also, the Potency result in assay [7], in assay [9] and in [10] was “inactive” in each case.
Consider `CC(C)=CCC[C@@](C)(O)[C@H]1CC=C(C)CC1`, for which the compound was classed as inactive in assay [1], in assay [2], in assay [3], in assay [4], in assay [5] and in [6]. In addition, the Potency entry in assay [11] and in assay [9] was “inactive” throughout.
Take `NC(=O)NS(=O)(=O)c1ccc(N)cc1`: the call in assay [1], in [2], in assay [3], in assay [4] and in [5] was inactive. For the same compound, the Potency entry in [11], in assay [7] and in [8] was “inactive” throughout.
`CCCCCCCCCCC(CO)CCCCCCCC` (stereo not drawn): the call in [1], in assay [2], in [3], in [4] and in assay [5] was inactive. The Potency result in assay [11], in assay [7], in [8] and in assay [9] was “inactive” throughout.
With `CC(=O)N1C[C@H](O)C[C@H]1C(=O)O`, the compound was classed as inactive in assay [1], in assay [2], in assay [3], in assay [4] and in assay [5]. Also, the Potency entry in [11], in assay [7] and in [8] was “inactive” in each case.
For the compound `Cc1ccsc1/C=C/C1=NCCCN1C`, the call in assay [1], in assay [2], in assay [3], in [4], in [5] and in assay [6] was inactive. For the same compound, the Potency result in assay [11] and in assay [9] was “inactive” in each case.
Take `OCc1ccc(Cl)cc1Cl`: the call in [1], in [2], in assay [3], in assay [4], in assay [5] and in assay [6] was inactive. Also, in [12], the compound was called inactive. Moreover, the Potency result in assay [7], in [8], in [9] and in [10] was “inactive” in each case.
Take `COc1ccc2cc(CCC(C)=O)ccc2c1`: the result in [1], in assay [2], in [3], in [4], in assay [5] and in assay [6] was inactive. The result in assay [13] and in assay [14] was inactive. In addition, the Potency entry in assay [11], in [8], in [9] and in [10] was “inactive” throughout.
